Results: the supplement of paper PMC6897291

Each compound was assayed on U-2932 (assay: growth inhibition by drug plus 177Lu-lilotomab satetraxetan (1 - RLU/untreated control) (fraction); higher = stronger inhibition). Conditions: 10 nM; time (day): 6; 177Lu-lilotomab satetraxetan 1 ug/ml.
Procedure, shortened: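 RIVA or U-2932 cells were left untreated or pretreated for 18 h with a radiolabelled anti-CD37 antibody conjugate (~600 MBq/mg) at 0.5 µg/ml for RIVA or 1 µg/ml for U-2932. The cells were then washed and seeded at 3,000 cells/well on plates pre-printed with the Selleck Cambridge Cancer Compound library, dosed at 10/100 nM for RIVA and 10/1,000 nM for U-2932. From day 3, RealTime-Glo luminescence was read daily after 1 h at 37°C. Growth inhibition was taken as one minus RLU over the mean of the untreated no-drug wells, of which there were 48 per plate.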

Compound | growth inhibition by drug plus 177Lu-lilotomab satetraxetan
COC(=O)c1ccc2c(C(=Nc3ccc(N(C)C(=O)CN4CCN(C)CC4)cc3)c3ccccc3)c(O)[nH]c2c1 [BIBF1120 (Vargatef)] | 0.146
CC[C@@H]1/C=C(\C)C[C@H](C)C[C@H](OC)[C@H]2O[C@@](O)(C(=O)C(=O)N3CCCC[C@H]3C(=O)O[C@H](/C(C)=C/[C@@H]3CC[C@H](Cl)[C@H](OC)C3)[C@H](C)[C@@H](O)CC1=O)[C@H](C)C[C@@H]2OC [Pimecrolimus] | 0.352
CN(C)CCOc1ccc(-c2nc(-c3ccncc3)c(-c3ccc4c(c3)CC/C4=N\O)[nH]2)cc1 | 0.196
COc1ccc(CCN2CCN(CCCc3ccccc3)CC2)cc1OC | 0.0237
CNC(=O)c1cc(Oc2ccc(NC(=O)Nc3cc(C(C)(C)C)nn3-c3ccc4ncccc4c3)c(F)c2)ccn1 [DCC-2036 (Rebastinib)] | 0.132
CCC(C)(C)C(=O)O[C@H]1C[C@@H](C)C=C2C=C[C@H](C)[C@H](CC[C@@H]3C[C@@H](O)CC(=O)O3)[C@H]21 [Simvastatin (Zocor)] | 0.124
CCc1ccc(CCOc2ccc(CC3SC(=O)NC3=O)cc2)nc1 (stereo not drawn) [Pioglitazone (Actos)] | 0.114
O=C(O)C(Cc1c[nH]c2ccccc12)N1C(=O)c2ccccc2C1=O (stereo not drawn) | 0.0338
